High-throughput results deposited in PubChem BioAssay by University of Kansas High Throughput Screening Laboratory.
The list is not random: actives were taken first. Their share in the collection is about 3.6%.
mHTT CaM bind – mutant huntingtin-calmodulin interaction inhibitors – biochemical, AlphaScreen, primary screen. P42858. AlphaScreen His-mHTT/GST-CaM binding, luminescence. inhibition, % at 15 µM. actives 3.6% (n = 190,000)
Target sequence (P42858 whole entry, looked up, change not shown): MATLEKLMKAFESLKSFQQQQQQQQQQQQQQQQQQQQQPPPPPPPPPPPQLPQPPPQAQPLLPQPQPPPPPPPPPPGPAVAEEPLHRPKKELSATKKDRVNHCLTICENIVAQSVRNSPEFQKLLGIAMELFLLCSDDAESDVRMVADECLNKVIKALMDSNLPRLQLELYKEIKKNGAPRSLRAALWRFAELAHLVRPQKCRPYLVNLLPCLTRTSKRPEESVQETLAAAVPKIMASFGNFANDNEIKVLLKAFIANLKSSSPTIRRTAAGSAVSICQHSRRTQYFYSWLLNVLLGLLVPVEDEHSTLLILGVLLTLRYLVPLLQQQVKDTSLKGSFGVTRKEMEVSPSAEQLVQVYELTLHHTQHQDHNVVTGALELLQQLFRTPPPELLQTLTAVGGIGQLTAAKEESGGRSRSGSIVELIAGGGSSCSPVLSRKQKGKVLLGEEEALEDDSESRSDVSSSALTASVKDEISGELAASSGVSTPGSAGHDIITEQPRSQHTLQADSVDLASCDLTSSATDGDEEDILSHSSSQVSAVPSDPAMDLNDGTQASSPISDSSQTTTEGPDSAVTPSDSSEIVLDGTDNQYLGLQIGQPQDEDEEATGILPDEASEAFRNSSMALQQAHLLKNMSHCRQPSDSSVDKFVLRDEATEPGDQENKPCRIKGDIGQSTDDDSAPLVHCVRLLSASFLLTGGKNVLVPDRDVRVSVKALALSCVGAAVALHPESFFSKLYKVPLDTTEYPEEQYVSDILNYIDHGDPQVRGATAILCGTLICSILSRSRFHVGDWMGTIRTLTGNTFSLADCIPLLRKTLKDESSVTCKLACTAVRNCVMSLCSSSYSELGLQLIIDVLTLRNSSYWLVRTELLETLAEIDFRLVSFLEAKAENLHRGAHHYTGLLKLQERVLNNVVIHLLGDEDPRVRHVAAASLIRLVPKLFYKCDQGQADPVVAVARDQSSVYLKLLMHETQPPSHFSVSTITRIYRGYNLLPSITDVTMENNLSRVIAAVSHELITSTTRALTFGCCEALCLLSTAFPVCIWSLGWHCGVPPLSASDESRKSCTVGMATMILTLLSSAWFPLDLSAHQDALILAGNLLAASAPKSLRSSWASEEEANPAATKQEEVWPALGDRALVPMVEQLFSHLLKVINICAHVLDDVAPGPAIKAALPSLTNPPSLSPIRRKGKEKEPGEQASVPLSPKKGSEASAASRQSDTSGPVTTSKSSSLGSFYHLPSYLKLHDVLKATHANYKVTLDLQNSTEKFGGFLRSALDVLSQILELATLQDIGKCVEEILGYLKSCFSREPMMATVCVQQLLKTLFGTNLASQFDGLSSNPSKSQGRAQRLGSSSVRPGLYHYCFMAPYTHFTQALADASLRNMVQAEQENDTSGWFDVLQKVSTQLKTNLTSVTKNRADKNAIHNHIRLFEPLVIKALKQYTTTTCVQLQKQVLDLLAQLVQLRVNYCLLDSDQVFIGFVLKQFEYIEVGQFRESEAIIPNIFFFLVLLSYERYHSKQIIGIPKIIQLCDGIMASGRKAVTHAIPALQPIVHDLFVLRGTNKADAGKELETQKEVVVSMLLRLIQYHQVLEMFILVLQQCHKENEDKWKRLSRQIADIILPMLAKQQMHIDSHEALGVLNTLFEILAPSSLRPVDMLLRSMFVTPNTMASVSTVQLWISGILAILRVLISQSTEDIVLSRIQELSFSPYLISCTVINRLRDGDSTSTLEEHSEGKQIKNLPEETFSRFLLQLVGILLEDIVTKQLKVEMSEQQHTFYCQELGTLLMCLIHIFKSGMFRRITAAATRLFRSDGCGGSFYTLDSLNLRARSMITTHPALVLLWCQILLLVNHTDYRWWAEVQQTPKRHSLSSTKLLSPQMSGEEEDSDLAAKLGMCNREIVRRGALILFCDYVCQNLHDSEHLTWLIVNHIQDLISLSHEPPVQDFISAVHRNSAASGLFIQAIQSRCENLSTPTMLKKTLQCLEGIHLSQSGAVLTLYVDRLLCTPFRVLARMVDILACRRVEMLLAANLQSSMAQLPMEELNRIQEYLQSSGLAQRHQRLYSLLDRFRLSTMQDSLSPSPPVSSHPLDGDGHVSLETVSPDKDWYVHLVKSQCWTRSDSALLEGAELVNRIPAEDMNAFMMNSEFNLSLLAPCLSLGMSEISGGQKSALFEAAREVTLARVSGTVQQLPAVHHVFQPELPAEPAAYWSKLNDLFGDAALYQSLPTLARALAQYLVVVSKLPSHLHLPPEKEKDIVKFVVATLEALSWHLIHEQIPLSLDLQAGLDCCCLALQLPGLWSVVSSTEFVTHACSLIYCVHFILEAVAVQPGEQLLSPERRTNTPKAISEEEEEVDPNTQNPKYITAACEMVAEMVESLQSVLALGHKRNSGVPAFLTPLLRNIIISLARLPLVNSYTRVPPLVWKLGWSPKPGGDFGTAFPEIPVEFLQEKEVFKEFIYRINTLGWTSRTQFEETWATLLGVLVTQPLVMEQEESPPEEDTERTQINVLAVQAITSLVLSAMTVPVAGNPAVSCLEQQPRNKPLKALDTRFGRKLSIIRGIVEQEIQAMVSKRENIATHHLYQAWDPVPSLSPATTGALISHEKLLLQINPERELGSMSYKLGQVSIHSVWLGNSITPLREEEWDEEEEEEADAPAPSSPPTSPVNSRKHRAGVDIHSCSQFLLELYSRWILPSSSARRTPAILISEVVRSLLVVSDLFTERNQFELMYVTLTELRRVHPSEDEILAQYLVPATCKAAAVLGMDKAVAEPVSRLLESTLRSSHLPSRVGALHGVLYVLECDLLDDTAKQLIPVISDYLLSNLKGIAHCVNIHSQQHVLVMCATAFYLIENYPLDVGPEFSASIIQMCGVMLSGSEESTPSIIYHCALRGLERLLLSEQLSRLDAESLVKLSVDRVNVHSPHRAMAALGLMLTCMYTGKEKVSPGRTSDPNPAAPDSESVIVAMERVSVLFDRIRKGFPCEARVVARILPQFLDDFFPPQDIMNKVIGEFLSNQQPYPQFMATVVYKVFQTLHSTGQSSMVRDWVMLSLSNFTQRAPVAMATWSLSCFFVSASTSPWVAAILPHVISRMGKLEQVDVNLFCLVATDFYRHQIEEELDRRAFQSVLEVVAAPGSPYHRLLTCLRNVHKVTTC
Pf apPOL inh – Pf-apPOL inhibitors, biochemical, fluorescence | Recombinant Pf-apPOL, molecular beacon fluorescence, 1.5 h | actives 0.25% (n = 210,000) | AID 1794808, 2022 | inhibition, % at 10 µM | Plasmodium falciparum apicoplast DNA polymerase (apPOL)
Numbers stand for hits; . = inactive; / = not tested or not shown. No stated cut-off is given here; in the data, active means inhibition above about 50%; inactive means the rest.

SMILES	mHTT CaM bind	Pf apPOL inh
O=C(c1csc(Nc2ccccc2)n1)N1CCN(c2ccccc2F)CC1	80	.
O=C(NCCOc1ccc(-c2ccccn2)nn1)c1cccs1	100.3	.
COc1ccc(CN2CCc3nc(Nc4ccc(F)cc4F)ncc3C2)c(OC)c1OC	53.4	.
COc1cccc(/C=C2/SC(=Nc3cc(C)cc(C)c3)NC2=O)c1O	52	.
CC1(C)CC2CC(C)(CN2C(=O)/C(=C/c2ccco2)NC(=O)c2ccc(Cl)cc2)C1 (stereo unspecified)	62	.
COc1ccc(C2=C/C(=C/c3cc(OC)c(OC)c(OC)c3)C(=O)O2)c(OC)c1	.	.
CC(C)(C)N=C1Nc2ccccc2CNC12CCN(C(=O)Cc1ccccc1F)C2 (stereo unspecified)	53.2	.
CC1CN(C(=O)NCc2ccco2)CC1c1nc(-c2ccncc2)no1 (stereo unspecified)	.	.
COc1cc(-c2nc3ccccn3c2N=Cc2cn[nH]c2-c2ccc(F)cc2)ccc1O	56	.
CCOc1ccc(C2C(=O)N(C3CCCCC3)CC(=O)N2C2CCCCC2)cc1OC (stereo unspecified)	.	.
CCN1CCn2c3c(c4cc(Cl)ccc42)CCCC31 (stereo unspecified)	.	.
CN(C)c1ccc(/C=C/c2cc[n+](C)c3ccccc23)cc1	80.0	.
Cc1ccc(C2=NN(C(=O)CN3CCOCC3)C(c3ccc(F)cc3)C2)cc1 (stereo unspecified)	.	.
O=C(c1ccccn1)N1CCC(c2nnc(-c3ccco3)o2)CC1	.	.
COCCN=C1Nc2ccccc2NC12CCCN(C(=O)CCc1c[nH]c3ccccc13)C2 (stereo unspecified)	71	.
Cc1ccc2ncc3c(=O)n(CC(=O)Nc4ccccc4)[nH]c3c2c1	.	.
COc1ccc(-c2c(C)oc3c4c(ccc3c2=O)OCN(CC(C)C)C4)cc1	.	.
CCCCOC(=O)C1C2C=CC3(CN(c4cccc(C)c4)C(=O)C13)O2 (stereo unspecified)	.	.
Cc1ccc(C2CC(c3ccc(C)cc3C)=NN2C(=O)CN2CCOCC2)cc1 (stereo unspecified)	76	.
CC(C)C(=O)N1CCN(c2nc3c(s2)CC(C(=O)Nc2cc(F)cc(F)c2)CC3)CC1 (stereo unspecified)	.	.
COc1ccc(OC)c(NC(=O)C2CCc3sc(C(=O)N4CCCC4)cc3C2)c1 (stereo unspecified)	.	.
Cc1ccc2cccc(NC(=O)C(F)(F)F)c2n1	.	.
O=C(Nc1nc(-c2ccc([N+](=O)[O-])cc2)cs1)c1ccc(Cl)s1	.	.
O=[N+]([O-])c1cc(Nc2ccccc2)c(C=Nc2ccccc2)c([N+](=O)[O-])c1	51	.
Clc1cc(Cl)cc(N/N=C/c2ccccn2)c1	.	/
SMILES	mHTT CaM bind	Pf apPOL inh
COc1ccc(Br)cc1/C=C/c1ccc2cccc(O)c2n1	.	.
Cc1cc(C)c(C)c(OCC(=O)NC2CCCC2)c1	.	.
O=C(O)C1=CC(c2ccc(Cl)cc2)n2nnnc2N1 (stereo unspecified)	.	.
Cc1ccc2[nH]cc(CCN3CC(C(=O)Nc4nncs4)CC3=O)c2c1 (stereo unspecified)	.	.
O=C(Nc1cccnc1)c1ccc([N+](=O)[O-])o1	.	.
Cc1cc(NC(=O)c2ccc(-n3ccnc3)nn2)no1	54	.
O=C1OC(/C=C/c2cccc([N+](=O)[O-])c2)=NC/1=C\c1ccco1	.	.
CCOc1ccc(NC(C)=O)cc1N=Cc1ccc(C#Cc2ccccc2)cc1	.	.
COc1cc(C)c(S(=O)(=O)n2cnc3cc(C)c(C)cc32)cc1C	67.0	.
COc1ccc(CNC(=O)C2CCN(S(=O)(=O)N3CC(C)CC(C)C3)CC2)c(OC)c1 (stereo unspecified)	.	.
COc1ccccc1N1CCN(C(=O)c2ccccc2F)CC1	.	.
O=C(/C=C/c1cn(-c2ccccc2)nc1-c1cccnc1)c1ccco1	53	.
CN(C)c1ncncc1N1CCC(C(=O)N2CCN(C3CCCCC3)CC2)CC1	.	.
CC(=O)N1CCCc2ccc(NC(=O)c3ccc(C)cc3)cc21	.	.
COC(CNC(=O)C(Cc1ccccc1)NS(=O)(=O)c1ccc(Cl)cc1)OC (stereo unspecified)	.	.
COc1ccccc1C(=O)Nc1ccc(Br)cn1	.	.
O=C1c2ccccc2C(=O)c2cc(S(=O)(=O)Nc3ccccc3F)ccc21	.	.
CSc1ccc(C2Nc3ccccc3NC3=C2C(=O)CC(c2cccs2)C3)cc1 (stereo unspecified)	54.0	.
CC(=O)Nc1ccc2nc(N3CCC(C(=O)NCCCN4CCCC4)CC3)cc(C)c2c1	.	.
Oc1ccccc1C1CC(c2ccc3c(c2)OCO3)=NC(c2cccc(F)c2)N1 (stereo unspecified)	.	.
CCSc1ccccc1C(=O)Nc1cccc2ccc(-n3ccnc3)nc12	82	.
O=C(/C=C1\Sc2ccccc2N(Cc2ccc(F)cc2)C1=O)NCc1ccccc1Cl	.	.
CCn1cc2c3c(cccc31)CN(C(=O)NC(C)C)CC2	.	.
CCOc1ccc(C(=O)Nc2c(C)cc(Br)cc2C)cc1Cl	.	.
Cc1cccc(N2CCN(Cc3cc4c(cc3[N+](=O)[O-])OCO4)CC2)c1C	.	.
SMILES	mHTT CaM bind	Pf apPOL inh
CCOC(=O)C1CCN(CC(O)COc2ccc(C34CC5CC(CC(C5)C3)C4)cc2)CC1 (stereo unspecified)	.	.
COCCNC(=O)NCc1c(C)noc1C	.	.
COc1cccc(NC2=C(NCCO)C(=O)c3ccccc3C2=O)c1	.	.
CC(=O)N1CCN(C2=Nc3ccccc3Oc3ccccc32)CC1	.	.
CC(C)(C)c1cc(S)cc(C(C)(C)C)c1O	.	/
CCOC(=O)c1ccc(NC(=O)CN2CCN(c3ccc(OC)cc3)C2=O)cc1	.	.
CS(=O)(=O)NC1CC2CC1CN2C(=O)Cc1ccccc1 (stereo unspecified)	.	.
COC(=O)CNC(=O)N1CCCCCC1c1ccc(C)s1 (stereo unspecified)	.	.
COc1cc(O)c(C(CC(=O)N2CCCC2)c2ccc(N(C)C)cc2)c(OC)c1 (stereo unspecified)	.	.
CCOc1ccc(N2CCN(C(=O)CC(C)C)C(C)C2=O)cc1 (stereo unspecified)	.	.
CCOc1ccc2c(=O)c(-c3ccc(OC)cc3)coc2c1	.	.
C=CCSc1nnc2c(n1)OC(c1ccc(F)cc1)N(C(C)=O)c1ccccc1-2 (stereo unspecified)	.	.
N#CC1=C(N)Oc2n[nH]c(-c3ccccn3)c2C1c1ccc(O)cc1 (stereo unspecified)	80.0	.
Cc1ccc(C)c(NC(=O)Cc2nc(-c3ccccn3)n[nH]2)c1	99	.
CC(=O)N1CCc2ccc(NC(=O)C34CC5CC(CC(C5)C3)C4)cc2C1	.	.
CCN1c2cc(C)ccc2-n2cccc2C12CCN(C(=O)NCc1ccccc1)CC2	81.0	.
COc1ccc(-c2cc3c(c4c2ccn4C)C2CCC3C2)cc1OC (stereo unspecified)	73.9	.
COc1cc(CN2COc3ccc4c(c3C2)OC(=Cc2ccco2)C4=O)cc(OC)c1OC	50.9	.
O=C(Nc1ccccn1)c1nc(-c2ccc(Cl)cc2)n2c1CCCCC2	.	.
Cc1ccccc1CNC(=O)CC1CCN(S(=O)(=O)c2c(C)noc2C)CC1	.	.
O=C(CSc1nnc(-c2ccco2)c(-c2ccco2)n1)Nc1ccc(Cl)cc1Cl	85	.
O=C(Cc1nc(-c2cnccn2)n[nH]1)NCc1ccccc1	.	.
CC1(C)C2CCC1(C)C(OCC(O)CN1CCCCC1)C2 (stereo unspecified)	.	.
CCC(=O)NCc1nc2c(n1CC)CN(C(=O)c1cccc(Br)c1)CC2	.	.
